# From PubChem BioAssay AID488835 (Broad Institute, 2010)
# The whole screen tested about 1,400 compounds, of which about 140 (10%) were called active.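 How the source made its calls: active means Half-maximal inhibitory dose from the fit at or below ten times the top valid tested dose; inconclusive means Invalid fit, or flat curve showing 30 to 70% inhibition; inactive means the rest.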 The list is a sample of the results. Entries with a potency or affinity are not part of this list.
# Target: Lysine-specific demethylase 4C (Homo sapiens) (UniProt Q9H3R0)
# Sequence (Q9H3R0 1-420 limits assumed): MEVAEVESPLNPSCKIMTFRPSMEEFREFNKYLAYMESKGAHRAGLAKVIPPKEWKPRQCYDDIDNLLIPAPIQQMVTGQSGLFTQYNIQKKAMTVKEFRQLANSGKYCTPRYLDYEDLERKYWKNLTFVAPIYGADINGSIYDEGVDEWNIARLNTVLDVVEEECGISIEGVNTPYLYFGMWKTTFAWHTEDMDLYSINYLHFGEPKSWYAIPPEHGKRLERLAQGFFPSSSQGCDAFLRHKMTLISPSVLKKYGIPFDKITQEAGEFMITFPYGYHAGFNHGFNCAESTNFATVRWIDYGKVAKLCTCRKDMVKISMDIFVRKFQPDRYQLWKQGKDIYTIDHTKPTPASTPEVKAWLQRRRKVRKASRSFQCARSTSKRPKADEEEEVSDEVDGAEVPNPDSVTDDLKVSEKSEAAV
# Test: inhibition of JMJD2C H3K9me3 demethylation – biochemical, DELFIA europium, cherry-picked samples, dose response (AID 488835);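 further: signal is the H3K9me2 demethylation product detected by a dimethyl-specific antibody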
# Settings: GST-JMJD2C(1-420); series mostly up to 6 µM
row,SMILES,outcome
1,CCc1ccc(NC(=O)N(CCN2CCOCC2)C2CCN(C(C)=O)CC2)cc1,inactive
2,Cc1nnc(SCc2nnc(-c3ccccc3)o2)n(N)c1=O,inactive
3,COc1ccc(NC(NC(=O)c2cccnc2)C(Cl)(Cl)Cl)cc1 (stereo unspecified),inactive
4,CCCC(=O)Nc1nn(C)c2nc3c(C)cccc3cc12,inactive
5,O=C(COc1ccc(NC(=O)c2ccccc2)cc1)c1ccccc1,inactive
6,C[C@@H]1CC[C@]2(C(=O)O[C@@H]3O[C@H](CO)[C@@H](O)[C@H](O)[C@H]3O)CC[C@]3(C)C(=CCC4[C@@]5(C)C[C@@H](O)[C@H](O)[C@@](C)(C(=O)O[C@@H]6[C@H](O)C[C@@]7(C)C(CC[C@]8(C)C7CC=C7[C@H]9[C@](C(=O)O[C@@H]%10O[C@H](CO)[C@@H](O)[C@H](O)[C@H]%10O)(CC[C@@H](C)[C@@]9(C)O)CC[C@]78C)[C@@]6(CO)C(=O)O)C5CC[C@]43C)[C@@H]2[C@]1(C)O (stereo partly specified),inactive
7,Cc1cccc(C(=O)NCC(c2ccco2)N2CCc3ccccc32)c1 (stereo unspecified),inactive
8,COc1ccc(Nc2ncnc3sc(-c4ccccc4)cc23)cc1OC,inactive
9,COc1ccccc1Cc1nnc(NC(=O)C2CCN(C(=O)c3ccco3)CC2)s1,inactive
10,CCN(C[C@H]1N[C@@](C)(C(=O)OC)[C@H]2C(=O)N(C)C(=O)[C@@H]12)C(=O)Nc1ccc(C)cc1,inactive
11,CCCCN(CC)S(=O)(=O)c1ccc(C(=O)Nc2nnc(COC)o2)cc1,inactive
12,O=C(NCc1cccc(Cl)c1)c1ccc2c(c1)OCO2,inactive
13,Cc1cc(C)nc(NC(N)=NC(C)c2ccccc2)n1 (stereo unspecified),inactive
14,CCn1c(O)c(N=NC2=NC(=O)CS2)c2ccccc21,inactive
15,O=C(CCSCc1ccccc1F)NCCc1ccccc1,inactive
16,Cc1noc(C)c1S(=O)(=O)N(C)C[C@H]1Oc2c(NC(=O)Nc3ccc(C(F)(F)F)cc3)cccc2C(=O)N([C@H](C)CO)C[C@@H]1C,inactive
17,Cc1ccc(C(=O)N2CCN(c3ccc(Cl)cc3)CC2)cc1,inactive
18,COc1cccc(NC(=O)CCN2C(=O)C3CC=CCC3C2=O)c1 (stereo unspecified),inactive

row,SMILES,outcome
1,NC(=O)Cn1nc([N+](=O)[O-])nc1Oc1ccccc1F,inactive
2,S=C(NCc1ccco1)Nc1cccc(Cl)c1,inactive
3,O=C(NCc1ccccc1)c1ccc2c(c1)OCCO2,inactive
4,Cc1noc(C)c1NC(=O)Nc1cccc2c1O[C@H](CN(C)C(=O)Nc1ccc3c(c1)OCO3)[C@@H](C)CN([C@H](C)CO)C2=O,inactive
5,Cc1[nH]n(-c2ccccc2)c(=O)c1N=Nc1nccs1,inactive
6,CCOC(=O)N1CCc2c(sc3nc4n(c(=O)c23)N=C(C)CS4)C1,inactive
7,COc1ccc(CN(Cc2nc3ccccc3c(=O)[nH]2)C(=O)NC2CCCCC2)cc1,inactive
8,NC(=O)C1CCN(C(=O)c2ccc(Oc3cc(Cl)cc(Cl)c3)o2)CC1,inactive
9,COc1ccccc1-n1cnnc1SCC(=O)Nc1ncc(Cl)cc1Cl,inactive
10,COc1ccccc1NC(=O)COC(=O)/C=C/c1cccs1,inactive
11,O=[N+]([O-])c1cc(Cl)ccc1Nc1ccccc1,inactive
12,O=C(COC(=O)c1ccc(O)cc1)Nc1ccc(Cl)cc1,inactive
13,COc1ccccc1NC(=O)c1cccs1,inactive
14,CC(=O)Nc1ccc(NC(=O)C2CCN(C(=O)c3cccs3)CC2)cc1,inactive
15,O=C(NCC1CCCO1)C(c1ccc(F)cc1)N(CCCN1CCOCC1)C(=O)c1ccc(-c2ccccc2)[nH]1 (stereo unspecified),inactive
16,COCCn1c(C(C)C)nc2sc3ccccc3c(=O)c2c1=O,inactive
17,COC(=O)CNS(=O)(=O)c1ccc(C)cc1,inactive
18,COC(=O)[C@]1(C)N[C@H](CN(C)C(=O)Nc2ccc(C)cc2)[C@@H]2C(=O)N(Cc3ccccc3)C(=O)[C@@H]21,inactive
